Screening data (PubChem)
Tat export inh = E. coli Tat transport inhibition. E. coli MC4100 TorA-mCherry Tat export, fluorescence. inhibition, % at 10 µM. 0.036% of 340,000 active;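 active = mean replicate inhibition at least 50% and at least half of replicates individually reaching 50%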;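 also: exported cargo escapes ClpAP degradation while cytoplasmic cargo is degraded and loses fluorescence; 0% = median of neutral control wells and 100% = median of NaSCN control wells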
E coli growth-1 = reduces bacterial viability in AddAB counter-screen; 0.27% of 330,000 active; E. coli V3065 growth, OD600 absorbance, 18 h; inhibition, % at 11.9 µM; AID 449728;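 active = inhibition above the campaign's mean inhibition across all tested compounds plus 3 SD, cut at about 9.9% in these data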;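 also: uninfected addAB+ strain grown without phage in ampicillin broth; 0% = DMSO wells and 100% = ciprofloxacin 0.95 µg/ml wells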
E coli growth-2 = inhibitors of Escherichia coli growth; OD600, 23 h; active compounds read low; OD600 absorbance (concentration not given with the values); AID 1053175; 0.21% of 330,000 active;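 active = OD600 absorbance below the run mean of sample wells minus 3.6 SD, in any replicate, cut at about 0.56 in these data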
phage Ecoli inh = E. coli growth loss with phage present | growth absorbance | inhibition, % at 11.9 µM | 0.26% of 360,000 active | AID 651602; in the data active = inhibition above about 11%
AddAB inh = less growth of phage-infected E. coli with AddAB; inhibition, % at 11.9 µM; 0.29% of 330,000 active; E. coli expressing H. pylori AddAB, absorbance growth; AID 435030; in the data active = inhibition above about 12%;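 also: 0% = vehicle wells of infected cells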
Numbers without * were called inactive. Compounds with a hit are over-represented: about 0.51% of the library has one in this group of screens.

`CCC(=O)N1CC2(CC(c3cccc(NC(=O)CC(c4ccccc4)c4ccccc4)c3)=NO2)CC1C(N)=O` (configuration not stated) gave E coli growth-2 0.64.
For CCN1/C(=C/c2ccc3cc(C)ccc3[n+]2CC)Sc2cc(C)ccc21 the results were Tat export inh -4, E coli growth-2 0.35* and phage Ecoli inh 8.
For NC(=O)C1CCCNc2c(F)cc([N+](=O)[O-])cc2C(=O)NC(CCC(=O)O)C(=O)NC(CO)C(=O)N1 (configuration not stated) the results were E coli growth-2 0.69.
`S=C1SCN(Cc2ccccn2)CN1Cc1ccco1` gave Tat export inh -6, E coli growth-1 0, E coli growth-2 0.52*, phage Ecoli inh 0 and AddAB inh 1.
`O=[N+]([O-])c1ccc(C=NNC(=S)Nc2ccccc2C(F)(F)F)o1` gave E coli growth-2 0.49*.
`NC(=O)NN=Cc1ccc([N+](=O)[O-])o1` gave E coli growth-2 0.064*.
`c1coc(CNc2nc3ccccc3s2)c1` gave Tat export inh -1, E coli growth-1 2, E coli growth-2 0.68, phage Ecoli inh 1 and AddAB inh -2.
For CC(=O)C1=C(C)N(CC2CC2)C(=O)NC1c1ccc(Br)cc1 (configuration not stated) the results were E coli growth-2 0.71.
For NC(=O)SCC(=O)Nc1ccc(Cl)cc1 the results were Tat export inh -2, E coli growth-1 6, E coli growth-2 0.53*, phage Ecoli inh 0 and AddAB inh 3.
For O=C(C1=C[C@H](c2ccccc2)C[C@H](OCc2ccc(CO)cc2)O1)N1CCOCC1 the results were Tat export inh -2, E coli growth-1 1, E coli growth-2 0.65*, phage Ecoli inh 1 and AddAB inh 1.
`CC1CCCCC1NC(=O)C1CCN(S(=O)(=O)c2ccc(-n3cnnn3)cc2)CC1` (configuration not stated) gave Tat export inh 6, E coli growth-1 38*, E coli growth-2 0.77, phage Ecoli inh 3 and AddAB inh 10.
Screening CCN1C(=O)C2C(c3ccc(-c4ccc(F)cc4)cc3)N[C@@](C)(C(=O)OC)C2C1=O (some centres not stated) returned E coli growth-2 0.69.
For Cc1ccc2c(c1)sc(-c1ccc(N(C)C)cc1)[n+]2C the results were Tat export inh 35, E coli growth-1 -1, E coli growth-2 0.32*, phage Ecoli inh 5 and AddAB inh 2.
CCN1C(=O)C2C(c3ccc(-c4ccc5c(c4)OCO5)c(OC)c3)N[C@@](C)(C(=O)OC)C2C1=O (some centres not stated) was read as E coli growth-2 0.67.
Screening COc1cc(C=NN=C(N)N)ccc1OCc1ccc(Cl)cc1 returned E coli growth-2 0.51*.
Screening N#Cc1cccc(NC(=O)Nc2cccs2)c1 returned Tat export inh 2, E coli growth-1 5, E coli growth-2 0.54*, phage Ecoli inh 5 and AddAB inh 6.
For Cc1cn(C2CC(N=[N+]=[N-])C(CO)O2)c(=O)[nH]c1=O (configuration not stated) the results were E coli growth-2 0.062*.
For Cc1ccc(Nc2c(-c3ccccn3)nc3cccc(C)n23)cc1 the results were Tat export inh -31, E coli growth-1 3, E coli growth-2 0.28*, phage Ecoli inh 6 and AddAB inh 0.
For CCOc1ccc(C(=O)/C=C/c2ccc(OC)c(OC)c2)cc1 the results were Tat export inh 4, E coli growth-1 -1, E coli growth-2 0.68, phage Ecoli inh 1 and AddAB inh 1.
`Cc1cccc(N2C(=O)CS/C2=N\NC(=O)c2ccc(Br)cc2)c1C` gave Tat export inh -13, E coli growth-1 13*, phage Ecoli inh 11 and AddAB inh 12.
Cc1ccc(-c2nn(Cc3ccccc3)cc2C=CC(=O)O)cc1C was read as E coli growth-2 0.69.
NC(N)=NN=Cc1ccc(OCc2ccc(Cl)cc2)cc1 was read as E coli growth-2 0.045*.
NC(CO)C(=O)NNCc1ccc(O)c(O)c1O (configuration not stated) was read as Tat export inh 2, E coli growth-1 13*, phage Ecoli inh 7 and AddAB inh 10.
`CCCCC(=O)NNC(=S)NC(=O)c1ccc(C)cc1` gave Tat export inh -8, E coli growth-1 -4, E coli growth-2 0.61, phage Ecoli inh 1 and AddAB inh -6.
`Cc1ccc(NCCN(C)C)c2c(=O)c3cc(O)ccc3sc12` gave Tat export inh -9 and phage Ecoli inh 1.
For CC[C@@H](C)[C@@H]1CN([C@@H](CN2CCC[C@H]2CN2C(N)=NC[C@H]2CC(C)C)C(C)C)C(=N)N1CCc1ccc(Cl)c(Cl)c1 the results were Tat export inh 31, E coli growth-1 6, E coli growth-2 0.13*, phage Ecoli inh 5 and AddAB inh 8.
For Cc1cc(C(C)(C)CC(C)(C)C)ccc1OCCOCC[N+](C)(C)Cc1ccccc1 the results were Tat export inh 33, E coli growth-1 3, E coli growth-2 0.066*, phage Ecoli inh 3 and AddAB inh -3.
Screening Cc1nnsc1C(=O)NNc1c(Cl)cccc1Cl returned Tat export inh 6, E coli growth-1 2, E coli growth-2 0.48*, phage Ecoli inh 3 and AddAB inh 5.
For NC1=NC[C@@H](CC2CCCCC2)N1CCc1cc(C(F)(F)F)cc(C(F)(F)F)c1 the results were Tat export inh -5, E coli growth-1 -1, E coli growth-2 0.062* and AddAB inh -2.
O=C(Cc1ccccc1)NNC(=S)NC(=O)c1cccs1 was read as E coli growth-1 -8, E coli growth-2 0.45*, phage Ecoli inh -4 and AddAB inh -6.
Screening CCCCCC(=O)NNC(=S)NC(C)=O returned Tat export inh -2, E coli growth-1 0, E coli growth-2 0.48*, phage Ecoli inh -8 and AddAB inh -2.
Screening CCOc1ccc(NS(=O)(=O)c2ccc(C(=O)NNC(=O)c3ccccc3O)cc2)cc1 returned Tat export inh -11, E coli growth-1 0, E coli growth-2 0.52*, phage Ecoli inh 4 and AddAB inh 6.
Fc1ccc2[nH]c3c(NCc4ccccc4)ncnc3c2c1 was read as Tat export inh -2, E coli growth-1 7, E coli growth-2 0.45*, phage Ecoli inh 9 and AddAB inh 5.
Screening CN1CC2C3C(=O)N(Cc4ccccc4)C(=O)C3[C@](Cc3ccccc3)(C1=O)N2C(=O)c1ccc(Cl)cc1 (some centres not stated) returned E coli growth-2 0.67.
Screening CCOC(=O)C1C2COc3ccccc3C2N2C(=O)c3cc(Br)ccc3NC(=O)[C@@]12C (some centres not stated) returned E coli growth-2 0.68.
Screening O=[N+]([O-])c1nn(-c2ccc3c(c2)OCCO3)n(O)c1=NCCCO returned Tat export inh -2, E coli growth-1 14*, E coli growth-2 0.6, phage Ecoli inh 8 and AddAB inh 10.
